From the supplement of paper PMC6555819

Key:
Assay in all cases: PBM binding z-score (relative to random genomic background probes); higher = stronger binding; sequences stand for … in GC…GCGATTGACAGCGTAGAATGAAGG
[1] = system: FXR:RXRa (NR concentration 270 nM, RXRa partner concentration 90 nM)
Procedure, shortened: (§1)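 For binding z-scores, the reference was random background probes on custom Agilent 4×180K protein-binding microarrays. These arrays were incubated 1 h with ligand-free nuclear receptor dimers in PBS pH 7.4, 2% milk, 0.02% Triton X-100, 1 mM DTT, 0.2 mg/mL BSA and 0.4 mg/ml salmon testes DNA. Fluorescence was scanned after antibody detection of each partner (one per run) and regression-normalized.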

[2] = system: LXRa:RXRa (NR concentration 270 nM, RXRa partner concentration 90 nM)
Procedure, shortened: as §1

[3] = system: LXRa homodimer (NR concentration 270 nM)
Procedure, shortened: as §1

[4] = system: LXRb:RXRa (NR concentration 270 nM, RXRa partner concentration 90 nM)
Procedure, shortened: as §1

[5] = system: LXRb homodimer (NR concentration 270 nM)
Procedure, shortened: as §1

[6] = system: PPARa:RXRa (NR concentration 270 nM, RXRa partner concentration 90 nM)
Procedure, shortened: as §1

[7] = system: PPARg:RXRa (NR concentration 180 nM, RXRa partner concentration 90 nM)
Procedure, shortened: as §1

[8] = system: PPARg:RXRa 270nM:90nM, anti-RXR (NR concentration 270 nM, RXRa partner concentration 90 nM)
Procedure, shortened: as §1

[9] = system: PPARg:RXRa 30nM:10nM, anti-RXR (NR concentration 30 nM, RXRa partner concentration 10 nM)
Procedure, shortened: as §1

[10] = system: PPARg:RXRa 90nM:30nM, anti-RXR (NR concentration 90 nM, RXRa partner concentration 30 nM)
Procedure, shortened: as §1

[11] = system: PPARg:RXRa DBDmut IVT, anti-RXR (DBD mutation: RXRa K156A/R161A, NR concentration 270 nM, RXRa partner concentration 90 nM)
Procedure, shortened: as §1

[12] = system: PPARg:RXRa IVT, anti-PPARg (NR concentration 270 nM, RXRa partner concentration 90 nM)
Procedure, shortened: as §1

[13] = system: PPARg DBDmut:RXRa IVT, anti-PPARg (DBD mutation: PPARg1 K132A/R137A, NR concentration 270 nM, RXRa partner concentration 90 nM)
Procedure, shortened: as §1

[14] = system: PPARg DBDmut IVT, anti-PPARg (DBD mutation: PPARg1 K132A/R137A, NR concentration 270 nM)
Procedure, shortened: as §1

[15] = system: PPARg homodimer (NR concentration 180 nM)
Procedure, shortened: as §1

[16] = system: PXR:RXRa (NR concentration 270 nM, RXRa partner concentration 90 nM)
Procedure, shortened: as §1

[17] = system: PXR homodimer (NR concentration 270 nM)
Procedure, shortened: as §1

[18] = system: RARa:RXR (NR concentration 270 nM, RXRa partner concentration 90 nM)
Procedure, shortened: as §1

[19] = system: RARa homodimer (NR concentration 270 nM)
Procedure, shortened: as §1

[20] = system: RARb:RXRa (NR concentration 270 nM, RXRa partner concentration 90 nM)
Procedure, shortened: as §1

Row | Sequence | PBM binding z-score [1] | PBM binding z-score [2] | PBM binding z-score [3] | PBM binding z-score [4] | PBM binding z-score [5] | PBM binding z-score [6] | PBM binding z-score [7] | PBM binding z-score [8] | PBM binding z-score [9] | PBM binding z-score [10] | PBM binding z-score [11] | PBM binding z-score [12] | PBM binding z-score [13] | PBM binding z-score [14] | PBM binding z-score [15] | PBM binding z-score [16] | PBM binding z-score [17] | PBM binding z-score [18] | PBM binding z-score [19] | PBM binding z-score [20]
1 | CCCACTGGGCCATTCAGAGGTCATTGATCATATG | 2.54 | 4.33 | 5.65 | 3.72 | 0.313 | 3.79 | 2.37 | 3.28 | 0.826 | 2.27 | 3.42 | 4.55 | 0.045 | -0.746 | 1.93 | 4.67 | 2 | 4.2 | 0.72 | 2.96
2 | CTCGAAAGGTCGAGCTCAGGTGAGTATACCAAAC | 5 | 3.57 | -0.0751 | 3.02 | -0.142 | 4.73 | 2.39 | 3.54 | 1.14 | 2.04 | 0.787 | 1.71 | 1.15 | 0.22 | 2.06 | 2.86 | -0.325 |  | 0.256 | 4.2
3 | TAGCCTAGGTCACGGGCCAGTATACCACGCGAAC | 5.68 | 4.12 | 0.223 | 3.33 | -0.137 | 5.41 | 5.67 | 4.7 | 1.91 | 3.23 | 2.44 | 5.21 | 0.69 | 0.437 | 1.4 | 2.28 | -0.694 |  | 0.351 | 4.59
4 | CCAGAAAGGTGAAAGGTAACTCAGTCTGGTACGC | 2.31 | 2.14 | -0.21 | 2.12 | -0.446 | 5.13 | 6.55 | 6.26 | 4.77 | 6.27 | 4.19 | 4.68 | 0.791 | 0.428 | 1.51 | 2.26 | 0.172 |  | 0.674 | 3.3
5 | CCTTACGGGTCAAGGTTATATCACGGGTGGTACG | 5.41 | 3.89 | 0.787 | 3.34 | 0.134 | 4.99 | 4.26 | 4.7 | 1.6 | 3.52 | 1.74 | 3.78 | 0.607 | 0.522 | 2.64 | 3.63 | 0.951 |  | 0.89 | 4.15
6 | AATACAGGGTCCTCGTAGGCCAGAGTACGCACAG | -0.0498 | -0.32 | -0.268 | -0.362 | -0.321 | 0.0293 | 0.721 | -0.0515 | -0.317 | -0.0938 | -0.234 | 0.716 | -0.242 | 0.0325 | -0.0615 | -0.282 | -0.0675 | -0.118 | -0.348 | 0.268
7 | CCTTACGGGTCAAGGTAATAGCACGGGTGGTACG | 5.58 | 3.16 | -0.011 | 2.58 | -0.283 | 4.8 | 4.75 | 4.34 | 1.46 | 3.28 | 1.83 | 3.41 | 0.176 | -0.496 | 1.93 | 2.54 | 0.213 |  | 0.734 | 4.1
8 | ATCGAAAGGTCGAAAGTGAGTATACCCACCCGAA | 3.56 | 3.24 | 0.172 | 2.67 | 0.816 | 3.74 | 2.17 | 2.5 | 1.05 | 2.05 | -0.0216 | 1.35 | 1.11 | 0.905 | 0.0924 | 2.02 | 0.265 | 2.62 | 0.478 | 3.19
9 | GACACAGGGTCAGCTAGAGGCCAGAGTATGGAAA | 4.61 | 2.62 | -0.521 | 2.32 | -0.984 | 4.57 | 3.5 | 3.17 | 0.295 | 1.71 | 0.69 | 1.9 | -0.301 | -0.892 | 1.74 | 2.92 | -0.286 |  | -0.561 | 4.26
10 | ACTAGTTGTTCAGCTGAGGTCACACACAATTCGG | 3.49 | 3.18 | 2.25 | 3.55 | 0.715 | 3.83 | 1.53 | 1.94 | 0.705 | 1.03 | 0.514 | 2.19 | 0.853 | 0.948 | 2.16 | 4.83 | 1.87 |  | 1.09 | 3.28
11 | ACTAACAGGCCAAGGGTCACTCAAGATTAGTCCG | 2.89 | 3.27 | 0.663 | 3.06 | 0.292 | 4.35 | 6.9 | 6.64 | 4.86 | 6.91 | 0.923 | 3.21 | 0.489 | -0.189 | 3.04 | 3.56 | 0.163 |  | 1.2 | 3.57
12 | GATCCAGGGTCAGCTAGAGGCCAGAGTATGGAAA | 4.42 | 2.62 | -0.925 | 2.36 | -1.4 | 4.38 | 3.24 | 3.15 | 0.349 | 1.66 | 0.393 | 1.96 | -0.6 | -0.817 | 1.89 | 3.27 | -0.25 |  | -0.417 | 4.24
13 | CCTACGGGGCCAAAGGTCATTGATTCCAATGCTC | 5.67 | 5.59 | 4.4 | 5.16 | 0.715 | 6.04 | 11 | 9.49 | 8.43 | 11.1 | 1.49 | 5.33 | -0.65 | -0.159 | 5.46 | 6.24 | 2.59 |  | 2.51 | 4.72
14 | CAGACTAGGTCAAAGGTCAAAGTCGAGCCAACCA | 8.06 | 6.96 | 4.82 | 7.09 | 2.54 | 7.49 | 13.9 | 10.9 | 13.4 | 13.3 | 7.65 | 8.8 | 3.31 | 3.18 | 5.71 | 7.16 | 1.95 |  | 2.03 | 5.64
15 | CGTCCAAGGTCAAGCTCAGTGAAAGAGACTCGAA | 7.44 | 5.54 | 0.428 | 3.91 | 0.539 | 5.75 | 5.25 | 5.77 | 1.89 | 4.21 | 3.71 | 3.76 | 0.736 | 0.448 | 3.54 | 3.92 | 0.3 |  | 0.572 | 5.27
